# Several values for one entry are separate records, joined by “and”; a condition that tells them apart may be missing. Equal values may be shown once. Inconclusive results are not listed. For part of these data: Potency and affinity values are given separately. Activity calls are given as the source filed them.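 Rule for the calls, unless noted: active = thallium flux through the channel raised or lowered by more than 3 SD from vehicle-only wells, actives on both sides; inactive = the rest.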
# Columns and labels:
# [1] = modifiers of HSF1 nuclear foci, imaging, Selleck Cancer Library (AID 1347162; in the data active = plate-normalised HSF1 focus index below about 0.46); settings: human cells, at 10 µM; SSMD: measured here: HSF1 foci SSMD mean; cell count: measured here: cell number; plate-normalised HSF1 focus index: stronger effect = lower value
# [2] = test system: Neuropilin-2 / VEGF-C interaction (human); experiment: inhibitors of NRP2–VEGF-C binding, biochemical, microplate binding format, z-score (AID 743281; call rule not given here); settings: microplate NRP2/VEGF-C binding assay; stronger effect = lower value
# [3] = test system: F380Y/beta1; experiment: modulators of BK channel variants, profiling panel, selectivity assay, cell-based, U2OS BacMam, thallium flux, beta subunits (AID 1259406); settings: at 30 µM;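 note: initial slope of Thallos dye fluorescence rise after thallium is added; log ratio against the mean of 0.3% DMSO vehicle wells on the same plate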
# [4] = test system: F380Y/beta4; experiment: as above; settings: at 30 µM
# [5] = test system: R275C/beta4; experiment: as above; settings: at 30 µM
# [6] = test system: R275C/Slo1WT/beta2; experiment: as above; settings: at 30 µM
# [7] = circadian clock period modulators, cell-based, LOPAC library, luminescence reporter (AID 2774; call rule not given here;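 note: values are relative to mean of DMSO wells on each plate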); settings: circadian reporter cells, at 7 µM, actives lie on both sides
# [8] = hESC survival regulators, cell-based (AID 493140; call rule not given here;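 note: cells exposed to compounds for four days before counting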); settings: human embryonic stem cell survival screen; stronger effect = higher value
# [9] = test system: Hepatitis C virus NS3 helicase; experiment: HCV NS3 helicase inhibitors, primary screen, biochemical, fluorescence polarization, LOPAC1280 library (AID 687035; in the data active = inhibition above about 37%); settings: Purified HCV NS3 helicase, Cy5-dT15 ssDNA binding fluorescence polarization; stronger effect = higher value; concentration not given here
# [10] = Cy5 fluorescence quenching or enhancement artefacts, artefact control for HCV NS3 helicase inhibitor project, biochemical, LOPAC1280 (AID 687037; call rule not given here); settings: Cy5-DNA-NS3h complex fluorescence interference counterscreen
# [11] = test system: Aerobactin synthetase IucA (Klebsiella pneumoniae); experiment: IucA aerobactin synthetase inhibitors, biochemical, Tocris library, absorbance (AID 1345561; call rule not given here;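 note: 100% = enzyme without compound and 0% = no enzyme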); settings: purified IucA enzyme assay, absorbance (OD) read-out; stronger effect = lower value;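 tested at 8 µM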
# [12] = phospholipid biosynthesis inhibitors in animal cells, primary screen, cell-based, LOPAC library, screen 4 (AID 1347384; call rule not given here); settings: phospholipid biosynthesis inhibition screen, at 10 µM
# [13] = polyglutamine-triggered caspase-3 activation inhibitors, cell-based (AID 1583); settings: polyglutamine-induced caspase-3 activation, cell assay; stronger effect = higher value;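 tested at 10 µM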
# [14] = suppressors of polyQ aggregation in yeast, 75Q-TubU reporter (AID 1593); settings: Yeast 75Q polyglutamine aggregation reporter
# [15] = rescue of polyQ-huntingtin neuronal dysfunction in worms, whole organism, C. elegans mechanosensory neurons, N-terminal huntingtin (AID 1599); settings: touch response, stronger effect = higher value
# [16] = inhibitors of mitochondrial cytochrome c release, biochemical, purified mitochondria (AID 1603); settings: stronger effect = lower value;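 note: mouse liver mitochondria challenged with calcium chloride; signal normalized to the plate average as 100%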
# [17] = inhibitors of polyQ protein aggregation (AID 1604); settings: polyglutamine-induced protein aggregation inhibition assay; stronger effect = higher value; tested at 2.5 µM
# [18] = enhancers of glutamate uptake in motor neurons, MN-1 cell line (AID 1612); settings: MN-1 motor neuron cells, stronger effect = higher value;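 note: tested at 1 µM final; 0% = mean of DMSO vehicle wells on each plate; positive means more glutamate uptake than control and negative means less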
# [19] = suppressors of polyglutamine aggregation in yeast, 75Q-TubH (AID 1616); settings: S. cerevisiae 75Q-TubH polyglutamine aggregation suppression; stronger effect = higher value
# [20] = growth inhibition of DIPG glioma cells, dose response, cell-based, JHH-DIPG-1, MIPE4.0, CellTiter-Glo, qHTS (AID 1347062; cut-off not given, nearly all actives have AC50 up to about 27 µM); settings: JHH-DIPG-1 viability, CellTiter-Glo ATP luminescence
compound,measurement,setting,value
CC(C)n1c(/C=C/[C@@H](O)C[C@@H](O)CC(=O)O)c(-c2ccc(F)cc2)c2ccccc21,SSMD,[1],2.42
same,cell count,[1],6600
same,plate-normalised HSF1 focus index,[1],1.13 (inactive)
Cc1occc(=O)c1O,z-score,[2],-0.38 (inactive)
same,log fold change Tl+ flux,[3],0.0152 (inactive)
same,log fold change Tl+ flux,[4],0.0304 (inactive)
same,log fold change Tl+ flux,[5],-0.00174 (inactive)
same,log fold change Tl+ flux,[6],0.0112 (inactive)
CNCCC(Oc1ccc(C(F)(F)F)cc1)c1ccccc1 (stereo unspecified),period change,[7],-0.16 h (inactive)
same,survival,[8],3.58 (inactive)
same,inhibition,[9],-3% (inactive)
same,fluorescence ratio (interference),[10],1 (inactive)
same,remaining activity,[11],124% (inactive)
same,outcome,[12],inactive
same,log fold change Tl+ flux,[3],0.157 (active)
same,log fold change Tl+ flux,[4],0.225 (active)
same,log fold change Tl+ flux,[5],0.301 (active)
same,log fold change Tl+ flux,[6],0.0335 (inactive)
COC(=O)[C@H](c1ccccc1Cl)N1CCc2sccc2C1,inhibition,[13],62%
same,score,[14],1.18
same,rescue above control,[15],1.25
same,cytochrome c release ratio,[16],0.98
same,inhibition of aggregation,[17],77.8%
same,glutamate uptake change,[18],-7.57%
same,aggregation suppression score,[19],1.88
same,outcome,[20],inactive
same,log fold change Tl+ flux,[3],0.0174 (inactive)
same,log fold change Tl+ flux,[4],0.0282 (inactive)
same,log fold change Tl+ flux,[5],-0.038 (inactive)
same,log fold change Tl+ flux,[6],-0.0324 (inactive)
CN(C)c1nc(N(C)C)nc(N(C)C)n1,inhibition,[13],-2.79%
same,score,[14],1.33
same,rescue above control,[15],6.66
same,cytochrome c release ratio,[16],1.53
same,inhibition of aggregation,[17],78.1%
same,glutamate uptake change,[18],20.9%
same,aggregation suppression score,[19],1.21
same,period change,[7],-0.095 h (inactive)
same,survival,[8],2.92 (inactive)
same,inhibition,[9],0% (inactive)
same,fluorescence ratio (interference),[10],0.9 (inactive)
same,outcome,[20],inactive
same,SSMD,[1],0.836
same,cell count,[1],7300
same,plate-normalised HSF1 focus index,[1],1.03 (inactive)
same,outcome,[12],inactive
same,log fold change Tl+ flux,[3],0.0385 (inactive)
same,log fold change Tl+ flux,[4],0.0174 (inactive)
same,log fold change Tl+ flux,[5],-0.000902 (inactive)
same,log fold change Tl+ flux,[6],0.0129 (inactive)
C[C@H]1COc2c(N3CCN(C)CC3)c(F)cc3c(=O)c(C(=O)O)cn1c23,z-score,[2],-0.188 (inactive)
same,outcome,[20],inactive
same,log fold change Tl+ flux,[3],0.0152 (inactive)
same,log fold change Tl+ flux,[4],-0.0339 (inactive)
same,log fold change Tl+ flux,[5],-0.0147 (inactive)
same,log fold change Tl+ flux,[6],0.0224 (inactive)
CC1=C(/C=C/C(C)=C/C=C/C(C)=C\C(=O)O)C(C)(C)CCC1,period change,[7],0.45 h (inactive)
same,survival,[8],10.8 (inactive) and 52.6 (inactive)
same,inhibition,[9],1% (inactive)
same,fluorescence ratio (interference),[10],0.9 (inactive)
same,outcome,[20],inactive
same,outcome,[12],inactive
same,log fold change Tl+ flux,[3],-0.0325 (inactive)
same,log fold change Tl+ flux,[4],-0.0711 (inactive)
same,log fold change Tl+ flux,[5],0.00975 (inactive)
same,log fold change Tl+ flux,[6],0.0252 (inactive)
O=[N+]([O-])c1cccc2cn[nH]c12,period change,[7],-0.295 h (inactive)
same,inhibition,[9],-1% (inactive)
same,fluorescence ratio (interference),[10],1 (inactive)
same,z-score,[2],-0.0317 (inactive)
same,remaining activity,[11],107% (inactive)
same,outcome,[12],inactive
same,log fold change Tl+ flux,[3],0.0616 (inactive)
same,log fold change Tl+ flux,[4],0.0331 (inactive)
same,log fold change Tl+ flux,[5],0.0112 (inactive)
same,log fold change Tl+ flux,[6],-0.00893 (inactive)
CC[C@H]1OC(=O)[C@H](C)[C@@H](O[C@H]2C[C@@](C)(OC)[C@@H](O)[C@H](C)O2)[C@H](C)[C@@H](O[C@@H]2O[C@H](C)C[C@H](N(C)C)[C@H]2O)[C@](C)(OC)C[C@@H](C)C(=O)[C@H](C)[C@@H](O)[C@]1(C)O,z-score,[2],-0.251 (inactive)
same,outcome,[20],inactive
same,log fold change Tl+ flux,[3],0.0264 (inactive)
same,log fold change Tl+ flux,[4],0.00789 (inactive)
same,log fold change Tl+ flux,[5],-0.0137 (inactive)
same,log fold change Tl+ flux,[6],-0.00092 (inactive)
CS(=O)(=O)c1ccc(C2=C(c3ccccc3)C(=O)OC2)cc1,z-score,[2],-0.0129 (inactive)
same,outcome,[20],inactive
same,log fold change Tl+ flux,[3],0.00163 (inactive)
same,log fold change Tl+ flux,[4],-0.000569 (inactive)
same,log fold change Tl+ flux,[5],0.00682 (inactive)
same,log fold change Tl+ flux,[6],0.00403 (inactive)
Nc1ncnc2c1ncn2[C@@H]1O[C@H](CO)[C@@H](O)[C@@H]1O,inhibition,[13],13.4%
same,score,[14],1.04
same,rescue above control,[15],-14.3
same,cytochrome c release ratio,[16],1.16
same,inhibition of aggregation,[17],56.1%
same,glutamate uptake change,[18],13.7%
same,aggregation suppression score,[19],0.666
same,log fold change Tl+ flux,[3],0.0507 (inactive)
same,log fold change Tl+ flux,[4],0.0319 (inactive)
same,log fold change Tl+ flux,[5],0.00861 (inactive)
same,log fold change Tl+ flux,[6],0.0175 (inactive)
COc1ccc(/C=C/C(=O)Nc2ccccc2C(=O)O)cc1OC,period change,[7],-0.165 h (inactive)
same,inhibition,[9],1% (inactive)
same,fluorescence ratio (interference),[10],1 (inactive)
same,z-score,[2],0.915 (inactive)
same,remaining activity,[11],119% (inactive)
same,outcome,[12],inactive
same,log fold change Tl+ flux,[3],-0.00383 (inactive)
same,log fold change Tl+ flux,[4],-0.0244 (inactive)
same,log fold change Tl+ flux,[5],-0.0078 (inactive)
same,log fold change Tl+ flux,[6],0.0419 (inactive)
CC(C)NCC(O)COc1cccc2ccccc12 (stereo unspecified),inhibition,[13],-12.7%
same,score,[14],1.12
same,rescue above control,[15],-3.83
same,cytochrome c release ratio,[16],1.04
same,inhibition of aggregation,[17],62.1%
same,glutamate uptake change,[18],4.46%
same,aggregation suppression score,[19],0.965
same,period change,[7],-0.115 h (inactive)
same,survival,[8],5.92 (inactive) and 9.92 (inactive) and 3.58 (inactive)
same,inhibition,[9],-4% (inactive)
same,fluorescence ratio (interference),[10],1 (inactive)
same,remaining activity,[11],97.5% (inactive)
same,outcome,[12],inactive
same,log fold change Tl+ flux,[3],-0.00888 (inactive)
same,log fold change Tl+ flux,[4],0.0503 (inactive)
same,log fold change Tl+ flux,[5],0.00549 (inactive)
same,log fold change Tl+ flux,[6],-0.0153 (inactive)

# Reference: PubChem BioAssay
